Source: the supplement of paper PMC10849652
Of roughly 7,900 targets only a part is listed; those with a hit were picked by preference. About 0.6% of all pairs of compound and target were hits.

Compound: C#Cc1cccc(Nc2ncnc3cc(OCCOC)c(OCCOC)cc23)c1 [erlotinib]
Experiment: log2 fold change, soluble protein after heating vs DMSO (PISA); higher = thermal stabilisation; K562 cells, 10 uM, 30 min; active = over 0.2 and 3.5 SD of the protein, either way, in both replicates (recomputed)
Method in brief: (§1)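 Thermal stability values are relative to control samples and come from duplicates. They are expressed as log2 fold changes. For measurement, K562 cells (2×10^6 cells/mL) received 10 μM compound for 30 min, and aliquots were heated for 3 min over 48°C-58°C, pooled, and extracted at 4°C in PBS with 0.5% NP-40. Soluble protein, the supernatant after 21,000xg for 90 min, was quantified by TMTpro 16plex LC-MS/MS with equalised channel sums.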

UniProt Q15392, sequence (Q15392 whole entry, looked up): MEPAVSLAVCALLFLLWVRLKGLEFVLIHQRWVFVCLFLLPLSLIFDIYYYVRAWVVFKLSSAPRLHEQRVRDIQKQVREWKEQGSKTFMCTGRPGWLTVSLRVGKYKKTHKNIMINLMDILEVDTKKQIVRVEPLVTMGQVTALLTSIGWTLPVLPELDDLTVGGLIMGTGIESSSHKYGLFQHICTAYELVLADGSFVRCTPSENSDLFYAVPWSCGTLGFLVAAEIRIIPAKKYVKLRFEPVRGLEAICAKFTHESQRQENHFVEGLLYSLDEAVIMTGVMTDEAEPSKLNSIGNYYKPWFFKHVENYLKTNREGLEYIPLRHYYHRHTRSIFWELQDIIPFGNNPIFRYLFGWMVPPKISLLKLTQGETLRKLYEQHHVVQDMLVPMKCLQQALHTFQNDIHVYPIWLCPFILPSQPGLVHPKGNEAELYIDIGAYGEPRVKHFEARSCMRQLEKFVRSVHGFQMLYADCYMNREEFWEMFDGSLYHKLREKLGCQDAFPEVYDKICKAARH
UniProt Q9NVR5, sequence (Q9NVR5 whole entry, looked up): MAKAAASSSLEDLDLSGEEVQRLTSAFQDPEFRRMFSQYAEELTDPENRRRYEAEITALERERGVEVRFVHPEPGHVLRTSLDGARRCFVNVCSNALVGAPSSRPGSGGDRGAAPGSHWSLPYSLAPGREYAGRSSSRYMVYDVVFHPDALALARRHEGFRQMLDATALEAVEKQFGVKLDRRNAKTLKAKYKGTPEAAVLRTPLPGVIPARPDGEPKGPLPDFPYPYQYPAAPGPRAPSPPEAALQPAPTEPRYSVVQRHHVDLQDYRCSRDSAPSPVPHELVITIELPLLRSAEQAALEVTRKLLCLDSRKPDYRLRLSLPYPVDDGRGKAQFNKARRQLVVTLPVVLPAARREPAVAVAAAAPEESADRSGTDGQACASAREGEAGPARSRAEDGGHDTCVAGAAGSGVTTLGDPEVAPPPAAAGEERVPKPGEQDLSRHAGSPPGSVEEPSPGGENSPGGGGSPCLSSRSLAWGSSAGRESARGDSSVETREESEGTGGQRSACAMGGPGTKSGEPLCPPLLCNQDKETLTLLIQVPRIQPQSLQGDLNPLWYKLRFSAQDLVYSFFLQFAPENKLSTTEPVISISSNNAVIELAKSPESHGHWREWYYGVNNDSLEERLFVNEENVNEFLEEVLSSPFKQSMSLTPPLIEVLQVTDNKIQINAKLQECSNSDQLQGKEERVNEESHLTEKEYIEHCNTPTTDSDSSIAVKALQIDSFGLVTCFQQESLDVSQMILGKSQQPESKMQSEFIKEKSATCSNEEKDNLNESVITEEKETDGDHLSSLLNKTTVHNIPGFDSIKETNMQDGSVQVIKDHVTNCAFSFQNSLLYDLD
UniProt O00148, sequence (O00148 whole entry, looked up): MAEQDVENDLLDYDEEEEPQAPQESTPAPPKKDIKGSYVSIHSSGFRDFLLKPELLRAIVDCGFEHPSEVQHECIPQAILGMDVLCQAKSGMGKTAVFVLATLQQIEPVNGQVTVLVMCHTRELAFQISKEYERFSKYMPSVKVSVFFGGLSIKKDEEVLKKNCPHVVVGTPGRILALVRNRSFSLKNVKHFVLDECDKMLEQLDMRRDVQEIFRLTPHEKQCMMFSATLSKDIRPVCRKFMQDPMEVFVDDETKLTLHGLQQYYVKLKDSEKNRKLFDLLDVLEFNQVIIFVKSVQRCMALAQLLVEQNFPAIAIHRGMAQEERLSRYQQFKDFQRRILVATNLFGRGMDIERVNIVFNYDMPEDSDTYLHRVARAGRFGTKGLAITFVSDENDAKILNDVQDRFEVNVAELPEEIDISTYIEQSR
UniProt O76075, sequence (O76075 whole entry, looked up): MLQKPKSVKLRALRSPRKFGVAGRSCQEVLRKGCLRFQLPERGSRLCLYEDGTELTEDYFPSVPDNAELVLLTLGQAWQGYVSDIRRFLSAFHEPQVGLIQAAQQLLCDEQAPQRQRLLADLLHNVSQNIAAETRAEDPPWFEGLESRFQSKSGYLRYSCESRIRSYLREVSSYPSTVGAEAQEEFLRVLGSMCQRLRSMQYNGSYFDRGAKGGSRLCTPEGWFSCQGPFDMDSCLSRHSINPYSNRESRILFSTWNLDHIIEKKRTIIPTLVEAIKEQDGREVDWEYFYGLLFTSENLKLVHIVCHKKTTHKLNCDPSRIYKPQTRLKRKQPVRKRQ
UniProt P35222, sequence (P35222 whole entry, looked up): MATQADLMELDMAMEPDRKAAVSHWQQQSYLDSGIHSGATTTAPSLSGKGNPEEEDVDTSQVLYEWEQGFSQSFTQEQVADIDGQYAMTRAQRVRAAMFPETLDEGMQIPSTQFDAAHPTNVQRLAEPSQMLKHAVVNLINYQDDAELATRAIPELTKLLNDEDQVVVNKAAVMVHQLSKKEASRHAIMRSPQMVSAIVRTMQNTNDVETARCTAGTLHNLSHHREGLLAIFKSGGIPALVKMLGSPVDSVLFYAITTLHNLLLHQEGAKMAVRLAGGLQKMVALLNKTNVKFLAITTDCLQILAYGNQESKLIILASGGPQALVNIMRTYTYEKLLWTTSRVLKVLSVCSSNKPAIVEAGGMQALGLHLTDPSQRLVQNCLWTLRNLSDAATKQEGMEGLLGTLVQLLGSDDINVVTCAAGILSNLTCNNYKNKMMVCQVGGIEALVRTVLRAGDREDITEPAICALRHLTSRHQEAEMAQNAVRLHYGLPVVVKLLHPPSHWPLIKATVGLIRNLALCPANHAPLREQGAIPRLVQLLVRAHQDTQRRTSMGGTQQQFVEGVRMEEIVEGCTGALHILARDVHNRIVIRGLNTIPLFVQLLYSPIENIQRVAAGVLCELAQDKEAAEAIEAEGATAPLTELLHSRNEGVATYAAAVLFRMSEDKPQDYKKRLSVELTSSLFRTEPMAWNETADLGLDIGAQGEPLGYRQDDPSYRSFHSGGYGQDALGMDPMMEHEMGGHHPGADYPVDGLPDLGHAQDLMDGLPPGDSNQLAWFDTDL
UniProt Q9NRY5, sequence (Q9NRY5 whole entry, looked up): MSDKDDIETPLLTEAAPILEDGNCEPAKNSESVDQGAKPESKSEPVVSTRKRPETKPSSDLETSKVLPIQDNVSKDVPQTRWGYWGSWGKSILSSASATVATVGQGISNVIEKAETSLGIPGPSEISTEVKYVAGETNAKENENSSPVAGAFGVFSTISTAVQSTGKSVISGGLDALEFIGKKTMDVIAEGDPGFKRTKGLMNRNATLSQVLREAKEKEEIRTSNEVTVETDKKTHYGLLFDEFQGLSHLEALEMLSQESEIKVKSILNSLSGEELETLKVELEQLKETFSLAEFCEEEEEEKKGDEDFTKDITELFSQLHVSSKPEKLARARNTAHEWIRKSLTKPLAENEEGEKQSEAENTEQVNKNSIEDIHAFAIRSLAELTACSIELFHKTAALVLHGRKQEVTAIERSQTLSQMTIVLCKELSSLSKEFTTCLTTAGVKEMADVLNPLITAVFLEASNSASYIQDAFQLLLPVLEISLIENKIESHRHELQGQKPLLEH
UniProt Q16643, sequence (Q16643 whole entry, looked up): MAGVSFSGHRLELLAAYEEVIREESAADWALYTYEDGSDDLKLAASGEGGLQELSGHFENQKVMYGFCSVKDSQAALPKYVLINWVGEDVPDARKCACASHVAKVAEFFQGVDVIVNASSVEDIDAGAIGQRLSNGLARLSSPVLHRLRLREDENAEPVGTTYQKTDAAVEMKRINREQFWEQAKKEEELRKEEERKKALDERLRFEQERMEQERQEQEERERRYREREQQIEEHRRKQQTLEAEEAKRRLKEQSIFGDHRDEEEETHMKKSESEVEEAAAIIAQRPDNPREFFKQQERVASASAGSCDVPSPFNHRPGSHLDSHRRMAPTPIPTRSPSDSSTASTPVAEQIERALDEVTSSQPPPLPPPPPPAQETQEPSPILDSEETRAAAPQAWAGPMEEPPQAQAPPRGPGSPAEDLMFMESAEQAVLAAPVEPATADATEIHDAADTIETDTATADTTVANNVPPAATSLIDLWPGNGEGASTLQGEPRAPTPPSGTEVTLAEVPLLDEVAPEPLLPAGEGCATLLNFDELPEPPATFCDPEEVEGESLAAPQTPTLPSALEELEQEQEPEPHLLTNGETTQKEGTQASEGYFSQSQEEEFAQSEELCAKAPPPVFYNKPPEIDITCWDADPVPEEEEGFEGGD
UniProt P26641, sequence (P26641 whole entry, looked up): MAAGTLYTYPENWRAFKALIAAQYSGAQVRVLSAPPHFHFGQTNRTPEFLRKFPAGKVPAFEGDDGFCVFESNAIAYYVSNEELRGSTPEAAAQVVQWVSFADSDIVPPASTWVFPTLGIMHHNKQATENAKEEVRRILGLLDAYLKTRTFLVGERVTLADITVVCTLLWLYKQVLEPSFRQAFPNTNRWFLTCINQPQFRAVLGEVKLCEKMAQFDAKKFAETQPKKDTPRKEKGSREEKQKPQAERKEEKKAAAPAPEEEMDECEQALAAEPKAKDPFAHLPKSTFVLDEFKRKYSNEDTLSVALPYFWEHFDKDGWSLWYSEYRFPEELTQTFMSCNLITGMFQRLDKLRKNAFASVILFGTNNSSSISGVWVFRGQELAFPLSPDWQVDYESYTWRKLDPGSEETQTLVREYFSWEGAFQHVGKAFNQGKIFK
UniProt Q9UBQ6, sequence (Q9UBQ6 whole entry, looked up): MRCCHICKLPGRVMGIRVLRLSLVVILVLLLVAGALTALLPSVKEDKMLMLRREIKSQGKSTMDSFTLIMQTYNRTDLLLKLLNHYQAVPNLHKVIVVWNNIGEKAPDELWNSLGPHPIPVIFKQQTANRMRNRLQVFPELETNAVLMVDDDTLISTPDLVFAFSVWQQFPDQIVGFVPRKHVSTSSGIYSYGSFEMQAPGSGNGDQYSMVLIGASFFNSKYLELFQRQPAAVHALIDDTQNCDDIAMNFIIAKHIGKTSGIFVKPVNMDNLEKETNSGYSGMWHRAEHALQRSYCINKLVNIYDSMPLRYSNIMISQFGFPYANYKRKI
UniProt O60888, sequence (O60888 whole entry, looked up): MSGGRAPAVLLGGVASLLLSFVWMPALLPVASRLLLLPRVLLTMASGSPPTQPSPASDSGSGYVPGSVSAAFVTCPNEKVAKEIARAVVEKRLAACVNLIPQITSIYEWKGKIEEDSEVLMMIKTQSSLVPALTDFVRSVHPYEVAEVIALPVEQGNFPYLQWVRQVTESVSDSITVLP

log2 fold change, inactive:
CTU1 (UniProt Q7Z7A3) 0.05
DNAJC1 (UniProt Q96KC8) 0.001
EIF4E isoform 2 (UniProt P06730) 0.084
DIP2A (UniProt Q14689) -0.002
DBN1 isoform 3 (UniProt Q16643) -0.095
EXOC6 (UniProt Q8TAG9) 0.073
EXTL2 (UniProt Q9UBQ6) 0.051
DDOST (UniProt P39656) -0.033
DDX39A (UniProt O00148) 0.038
ERCC6 (UniProt Q03468) -0.036
DYRK1A isoform 2 (UniProt Q13627) 0.034
DBR1 (UniProt Q9UK59) 0.031
EEF1G isoform 2 (UniProt P26641) -0.051
DHFR (UniProt P00374) 0.156
EFL1 (UniProt Q7Z2Z2) 0
FAM114A2 (UniProt Q9NRY5) -0.001
DNAAF2 (UniProt Q9NVR5) 0.046
EXOC8 (UniProt Q8IYI6) 0.048
DUS3L (UniProt Q96G46) -0.073
DHPS (UniProt P49366) 0
EDEM2 (UniProt Q9BV94) -0.025
DHX16 (UniProt O60231) 0.01
ERCC2 (UniProt P18074) 0.04
DHCR24 (UniProt Q15392) 0.393
DNM2 (UniProt P50570) 0.042
EHBP1L1 (UniProt Q8N3D4) -0.005
FAM118B (UniProt Q9BPY3) 0.164
EBNA1BP2 (UniProt Q99848) -0.041
CUTA isoform 2 (UniProt O60888) -0.01
EXOC1 (UniProt Q9NV70) 0.057
DFFB (UniProt O76075) -0.015
ELOVL1 (UniProt Q9BW60) -0.022
FAM3A (UniProt P98173) -0.064
DTWD2 (UniProt Q8NBA8) 0.017
DDB1 (UniProt Q16531) -0.03
E2F4 (UniProt Q16254) 0.021
DPH5 isoform 5 (UniProt Q9H2P9) 0
CTNNB1 (UniProt P35222) -0.035
FAM50A (UniProt Q14320) 0.015

Compound: C/C(=N\NC(=O)C1=CC(=CC=C1)S(=O)(=O)N2CCOCC2)/C3=C(C=CC(=C3)Cl)O
Experiment: as above
Method in brief: as §1

log2 fold change, inactive:
CTU1 (UniProt Q7Z7A3) -0.01
DNAJC1 (UniProt Q96KC8) 0.096
EIF4E isoform 2 (UniProt P06730) -0.035
DIP2A (UniProt Q14689) 0.07
DBN1 isoform 3 (UniProt Q16643) -0.047
EXOC6 (UniProt Q8TAG9) 0.127
EXTL2 (UniProt Q9UBQ6) 0.018
DDOST (UniProt P39656) 0.003
DDX39A (UniProt O00148) 0.027
ERCC6 (UniProt Q03468) 0.06
DYRK1A isoform 2 (UniProt Q13627) 0.039
DBR1 (UniProt Q9UK59) 0.042
EEF1G isoform 2 (UniProt P26641) 0.062
DHFR (UniProt P00374) 0
EFL1 (UniProt Q7Z2Z2) 0.051
FAM114A2 (UniProt Q9NRY5) 0.051
DNAAF2 (UniProt Q9NVR5) 0.021
EXOC8 (UniProt Q8IYI6) 0.144
DUS3L (UniProt Q96G46) 0.025
DHPS (UniProt P49366) -0.01
EDEM2 (UniProt Q9BV94) 0.023
DHX16 (UniProt O60231) 0.05
ERCC2 (UniProt P18074) 0.049
DHCR24 (UniProt Q15392) 0.068
DNM2 (UniProt P50570) 0.065
EHBP1L1 (UniProt Q8N3D4) 0.088
FAM118B (UniProt Q9BPY3) 0.098
EBNA1BP2 (UniProt Q99848) -0.149
CUTA isoform 2 (UniProt O60888) -0.066
EXOC1 (UniProt Q9NV70) 0.163
DFFB (UniProt O76075) 0.103
ELOVL1 (UniProt Q9BW60) 0.019
FAM3A (UniProt P98173) 0.118
DTWD2 (UniProt Q8NBA8) 0.018
DDB1 (UniProt Q16531) 0.006
E2F4 (UniProt Q16254) -0.003
DPH5 isoform 5 (UniProt Q9H2P9) 0.054
CTNNB1 (UniProt P35222) 0.062
FAM50A (UniProt Q14320) 0.051
